The target of one test is AR (gene 367) (UniProt P10275). Kind of test: ACEA_AR_agonist_80hr: ACEA Biosciences xCELLigence Real-Time Cell Analysis on Androgen Receptor Agonism for Proliferation (AID 2283783).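 Note: hits increase impedance growth signal above DMSO baseline.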 An outline of the steps:
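Proliferation of 22Rv1 prostate cancer cells tracked by electrical impedance, endpoint taken at 80 hours after dosing. Eight-point 1:4 dilutions from 100 uM maximum final, duplicate; testosterone and MG132 as positive controls, assay media as negative.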

In test [1] the target is GAL4 Transcription Factor (Internal Marker), GAL4 (gene 855828) (UniProt P04386). In words: ATG_GAL4_XSP1: Attagene TRANS-FACTORIAL Multi-Species (XSP1) HepG2 Assay for GAL4 Transcription Factor (Internal Marker) (AID 2283789). Put shortly: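 HepG2 cells transiently transfected with multiplexed GAL4-UAS reporter units were exposed for 24 h with 3 nM 6-alpha-fluorotestosterone present. Reporter mRNA was quantified by RT-PCR, FAM labelling, HpaI digestion and capillary electrophoresis; background-control readout, gain-of-signal versus DMSO.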

Results filed as inconclusive are left out. The source made the active and inactive calls. Rule for the calls: active = hit-call score of the fitted dose curve at least 0.9, where 1 is the maximum; inconclusive = response in the unintended direction; inactive = score below 0.9.

AR (gene 367), sequence (P10275 whole entry, looked up): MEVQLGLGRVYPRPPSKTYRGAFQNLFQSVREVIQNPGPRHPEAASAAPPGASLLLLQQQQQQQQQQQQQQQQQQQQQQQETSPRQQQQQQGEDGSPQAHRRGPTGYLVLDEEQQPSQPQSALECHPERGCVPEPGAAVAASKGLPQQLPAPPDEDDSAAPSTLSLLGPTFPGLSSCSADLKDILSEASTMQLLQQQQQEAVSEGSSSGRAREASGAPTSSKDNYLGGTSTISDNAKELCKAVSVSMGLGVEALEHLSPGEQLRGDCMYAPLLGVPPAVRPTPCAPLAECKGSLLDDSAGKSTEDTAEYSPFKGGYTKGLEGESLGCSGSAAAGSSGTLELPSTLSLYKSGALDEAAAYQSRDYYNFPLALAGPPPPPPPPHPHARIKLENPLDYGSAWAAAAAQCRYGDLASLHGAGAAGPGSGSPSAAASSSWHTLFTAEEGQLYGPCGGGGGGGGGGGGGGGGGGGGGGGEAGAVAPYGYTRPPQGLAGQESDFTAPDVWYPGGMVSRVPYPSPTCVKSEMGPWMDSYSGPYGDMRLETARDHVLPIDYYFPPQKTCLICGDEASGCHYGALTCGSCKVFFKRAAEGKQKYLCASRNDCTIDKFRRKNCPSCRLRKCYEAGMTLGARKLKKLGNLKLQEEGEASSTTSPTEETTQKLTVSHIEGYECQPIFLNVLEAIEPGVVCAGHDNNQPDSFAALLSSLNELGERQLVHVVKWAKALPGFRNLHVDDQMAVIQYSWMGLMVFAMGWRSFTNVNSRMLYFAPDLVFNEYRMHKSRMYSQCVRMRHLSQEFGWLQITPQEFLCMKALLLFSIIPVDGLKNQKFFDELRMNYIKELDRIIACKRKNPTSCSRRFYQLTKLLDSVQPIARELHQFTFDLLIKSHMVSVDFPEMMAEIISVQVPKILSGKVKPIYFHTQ
GAL4 Transcription Factor (Internal Marker), GAL4 (gene 855828), sequence (P04386 whole entry, looked up, the tested form may be a part): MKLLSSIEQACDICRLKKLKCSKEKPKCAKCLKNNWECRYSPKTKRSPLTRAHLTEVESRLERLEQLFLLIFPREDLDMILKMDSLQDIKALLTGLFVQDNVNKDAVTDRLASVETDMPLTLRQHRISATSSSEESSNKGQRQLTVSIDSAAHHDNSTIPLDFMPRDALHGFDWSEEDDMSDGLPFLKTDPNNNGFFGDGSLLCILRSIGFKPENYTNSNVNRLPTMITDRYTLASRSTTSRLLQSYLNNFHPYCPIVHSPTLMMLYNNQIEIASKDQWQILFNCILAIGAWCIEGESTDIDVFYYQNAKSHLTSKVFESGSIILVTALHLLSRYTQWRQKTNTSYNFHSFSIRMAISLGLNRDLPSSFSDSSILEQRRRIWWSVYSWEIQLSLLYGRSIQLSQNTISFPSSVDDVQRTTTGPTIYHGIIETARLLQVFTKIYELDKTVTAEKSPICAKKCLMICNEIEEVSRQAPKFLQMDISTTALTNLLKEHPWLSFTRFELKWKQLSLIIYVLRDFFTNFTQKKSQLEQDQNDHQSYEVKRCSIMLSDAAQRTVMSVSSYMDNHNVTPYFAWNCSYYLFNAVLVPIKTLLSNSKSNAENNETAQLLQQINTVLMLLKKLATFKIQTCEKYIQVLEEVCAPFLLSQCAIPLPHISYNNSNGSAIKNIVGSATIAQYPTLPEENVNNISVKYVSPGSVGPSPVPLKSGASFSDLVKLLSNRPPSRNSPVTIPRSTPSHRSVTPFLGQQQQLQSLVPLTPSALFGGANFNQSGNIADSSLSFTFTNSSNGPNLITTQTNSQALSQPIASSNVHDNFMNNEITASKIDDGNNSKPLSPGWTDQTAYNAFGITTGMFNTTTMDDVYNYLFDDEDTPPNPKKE

In the case of `C[C@]12CC[C@@H]3c4ccc(O)cc4C[C@@H](CCCCCCCCCS(=O)CCCC(F)(F)C(F)(F)F)[C@H]3[C@@H]1CC[C@@H]2O` (some centres not stated), the compound was called inactive with AR (gene 367).

Take `CCCCC(CC)CN1C(=O)C2C3C=CC(C3)C2C1=O` (configuration not stated): in test [1], the compound was called inactive.
